The values that follow come from PubChem BioAssay (Tox21).

Structures are written as SMILES. Results filed as inconclusive are left out. A number with no mark means an inactive call. The source made the active and inactive calls. Calls come from the whole dose curve; as a rule, active = well fitted cell-killing curve with a large enough effect in the repeat runs; inconclusive = weak or mixed curves, or effect the other way; inactive = flat fitted curve, though single readings scatter.

The nature of experiment [1]: cAMP Responsive Elements (CRE) small molecule antagonists, cell-based qHTS assay: qHTS cell viability counter screen (AID 2060913). Note: nearly all actives have a fitted effect of over 40% in size. In short, it runs like this: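 Steps: cells plated and held 18 hrs at 37 C/5% CO2; compounds and NKH477 (0.25 uM final) added; 3 hrs incubation; reporter substrate read; CellTiter-Glo added to measure cytotoxicity by luminescence.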
Experiment [2] in a line: cAMP Responsive Elements (CRE) small molecule agonists, cell-based qHTS assay: qHTS cell viability counter screen (AID 2060914).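 Note: viability read after 3 h of compound exposure; nearly all actives have a fitted effect of over 50% in size.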 Put shortly:
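CRE-bla HEK 293T cells, plated 18 h at 37 °C, were exposed to compounds for 3 h at 37 °C/5% CO2. Viability was then measured in the same wells by CellTiter-Glo luminescence after 30 min at room temperature.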
% is set by controls: 0 for no effect and ±100 for the full control effect.

For the compound `CC(C)CC=O`, the Potency result in experiment [1] and in experiment [2] was “inactive” each time.
For the compound `O=C(Cl)c1cc(Cl)cc(Cl)c1`, the Potency entry in experiment [1] and in experiment [2] was “inactive” in each case.
For `OCC1CC2CC1C1CCC(CO)C21` (stereo not given), the Potency entry in experiment [1] and in experiment [2] was “inactive” each time.
As to `C#CCOC(=O)[C@@H](C)Oc1ccc(Oc2ncc(Cl)cc2F)cc1`, the Potency entry in experiment [1] and in experiment [2] was “inactive” in each case.
With `CN(C)c1ccc2nc3ccc(=[N+](C)C)cc-3sc2c1`, the Potency entry in experiment [1] and in experiment [2] was “inactive” in each case.
`C/C=C/C=C/COC(=O)C(C)C`: the Potency entry in experiment [1] and in experiment [2] was “inactive” throughout.
Turning to `COc1cc2c(cc1OC)C(C(C(=O)N(CCc1ccc(OC)c(OC)c1OC)CCc1ccc(OC)c(OC)c1OC)c1ccccc1)=NCC2` (stereo not given), the Potency result in experiment [1] and in experiment [2] was “inactive” throughout.
Consider `C[C@@H]1CC(=O)NN=C1c1ccc(NN=C(C#N)C#N)cc1`, for which the Potency result in experiment [1] and in experiment [2] was “inactive” in each case.
For `CCO/C([O-])=N/c1c[n+](N2CCOCC2)no1`, the Potency result in experiment [1] and in experiment [2] was “inactive” in each case.
As for `CCOC(=O)[C@H](CCc1ccccc1)N[C@@H](C)C(=O)N1CCC[C@H]1C(=O)O`, the Potency entry in experiment [1] and in experiment [2] was “inactive” in each case.
As for `O=C(O)CNC(=O)c1ccc(CO)o1`, the Potency result in experiment [1] and in experiment [2] was “inactive” throughout.
With `O=C1C(c2[nH]c3ccc(S(=O)(=O)O)cc3c2O)=Nc2ccc(S(=O)(=O)O)cc21`, the Potency result in experiment [1] and in experiment [2] was “inactive” throughout.
Regarding `Cc1ccc(C(=O)O)cc1`, the Potency entry in experiment [1] and in experiment [2] was “inactive” throughout.
Take `CN1CCN(c2c(F)cc3c(=O)c(C(=O)O)cn4c3c2SCC4)CC1`: the Potency entry in experiment [1] and in experiment [2] was “inactive” throughout.
For the compound `CCCCC(CC)COC(=O)c1ccccc1` (stereo not given), the Potency result in experiment [1] and in experiment [2] was “inactive” each time.
As to `C=C[Si](OC(=C)C)(OC(=C)C)OC(=C)C`, the Potency entry in experiment [1] and in experiment [2] was “inactive” each time.
With `C#CC(C)(CC)OC(=O)c1ccccc1C(=O)O` (stereo not given), the Potency entry in experiment [1] and in experiment [2] was “inactive” in each case.
With `CN(C)c1cc(NC(=O)CNC(C)(C)C)c(O)c2c1C[C@H]1C[C@H]3[C@H](N(C)C)C(=O)C(C(N)=O)=C(O)[C@@]3(O)C(=O)C1=C2O`, the Potency entry in experiment [1] and in experiment [2] was “inactive” throughout.
On to `CO[C@H]1C=CO[C@@]2(C)Oc3c(C)c(O)c4c(O)c(c(/C=N/N5CCN(C)CC5)c(O)c4c3C2=O)NC(=O)/C(C)=C\C=C[C@H](C)[C@H](O)[C@@H](C)[C@@H](O)[C@@H](C)[C@H](OC(C)=O)[C@@H]1C`, for which the Potency result in experiment [1] and in experiment [2] was “inactive” throughout.
Turning to `Nc1ccn([C@@H]2O[C@H](CO)[C@@H](O)C2(F)F)c(=O)n1`, the Potency result in experiment [1] and in experiment [2] was “inactive” in each case.
In the case of `CCCCCCCCCCCCSC#N`, the Potency entry in experiment [1] and in experiment [2] was “inactive” throughout.
Consider `CCC(C)c1ccccc1` (stereo not given), for which the Potency result in experiment [1] and in experiment [2] was “inactive” in each case.
For `NNC(=O)c1cccc(C(=O)NN)c1`, the Potency result in experiment [1] and in experiment [2] was “inactive” each time.
Take `CC(CC=O)c1ccccc1` (stereo not given): the Potency result in experiment [1] and in experiment [2] was “inactive” each time.
As for `CN(C)c1ccc(C(c2ccccc2)c2ccc(N(C)C)cc2)cc1`, the Potency entry in experiment [1] and in experiment [2] was “inactive” in each case.
With `CCCCCCCCCCN`, the Potency entry in experiment [1] and in experiment [2] was “inactive” in each case.
Turning to `CN1CC(=O)N2[C@H](c3ccc4c(c3)OCO4)c3[nH]c4ccccc4c3C[C@@H]2C1=O`, the Potency entry in experiment [1] and in experiment [2] was “inactive” throughout.
As for `Cc1cc(C(=C2C=CC(=Nc3ccc(S(=O)(=O)O)cc3S(=O)(=O)O)C=C2)c2ccc(Nc3ccc(S(=O)(=O)O)cc3)cc2)ccc1N`, the Potency entry in experiment [1] and in experiment [2] was “inactive” each time.
For `Cl[Si](Cl)(c1ccccc1)c1ccccc1`, the Potency entry in experiment [1] and in experiment [2] was “inactive” in each case.
Consider `CC(CN)CCCN` (stereo not given), for which the Potency entry in experiment [1] and in experiment [2] was “inactive” in each case.
As to `CC(=O)NO`, the Potency entry in experiment [1] and in experiment [2] was “inactive” throughout.
In the case of `CCCCCCCCN(C)CCCCCCCC`, the Potency result in experiment [1] and in experiment [2] was “inactive” in each case.
For `COc1ccc([C@@H]2CC(=O)c3c(O)cc(O[C@@H]4O[C@H](CO[C@@H]5O[C@@H](C)[C@H](O)[C@@H](O)[C@H]5O)[C@@H](O)[C@H](O)[C@H]4O)cc3O2)cc1OC`, the Potency result in experiment [1] and in experiment [2] was “inactive” each time.
As for `CCc1nccnc1C`, the Potency result in experiment [1] and in experiment [2] was “inactive” each time.
On to `Clc1ccc(Cn2c(CN3CCCC3)nc3ccccc32)cc1`, for which the Potency result in experiment [1] and in experiment [2] was “inactive” throughout.
Consider `COc1ccc(Cl)cc1C(=O)NCCc1ccc(S(=O)(=O)NC(=O)NC2CCCCC2)cc1`, for which the Potency result in experiment [1] and in experiment [2] was “inactive” each time.
In the case of `COC(=O)CCC(=O)OC`, the Potency entry in experiment [1] and in experiment [2] was “inactive” in each case.
For the compound `CC1CC(C)C(=O)C1=O` (stereo not given), the Potency result in experiment [1] and in experiment [2] was “inactive” in each case.
As to `COc1c(Cl)ccc(Cl)c1C(=O)O`, the Potency result in experiment [1] and in experiment [2] was “inactive” in each case.
As to `CCO[Si](CCCS)(OCC)OCC`, the Potency entry in experiment [1] and in experiment [2] was “inactive” in each case.
For `CC1=C(O)C(=O)CO1`, the Potency result in experiment [1] and in experiment [2] was “inactive” in each case.
As to `COc1ccc([C@@H]2Sc3ccccc3NC(=O)[C@@H]2O)cc1`, the Potency result in experiment [1] and in experiment [2] was “inactive” throughout.
Take `NC(=O)c1ccccc1[N+](=O)[O-]`: the Potency result in experiment [1] and in experiment [2] was “inactive” in each case.
Regarding `O=C1CCCC(=O)C1`, the Potency entry in experiment [1] and in experiment [2] was “inactive” throughout.
Take `CSc1cnc(C)cn1`: the Potency result in experiment [1] and in experiment [2] was “inactive” each time.
In the case of `CC(C)COC(=O)COc1ccc(Cl)cc1Cl`, the Potency result in experiment [1] and in experiment [2] was “inactive” throughout.
As for `CC1=CC[C@H](C(C)C)C=C1`, the Potency result in experiment [1] and in experiment [2] was “inactive” each time.
`CCCCCCCCCCCCCCCCCl`: in experiment [1], the viability change, negative = cytotoxic is 3.61% [at 18.9 µM]. The activity change, negative = cytotoxicity in experiment [2] is -18.4% [at 18.9 µM].
With `O=C(O)Cc1cn(-c2ccccc2)nc1-c1ccc(Cl)cc1`, the Potency result in experiment [1] and in experiment [2] was “inactive” in each case.
In the case of `O=c1[nH]c2cc(C(F)(F)F)c(N3CCOCC3)cc2n(CP(=O)(O)O)c1=O`, the Potency entry in experiment [1] and in experiment [2] was “inactive” in each case.
With `O=C(/C=C/c1ccc(O)c(O)c1)O[C@@H]1C[C@@](OC(=O)/C=C/c2ccc(O)c(O)c2)(C(=O)O)C[C@@H](O)[C@@H]1O`, the Potency result in experiment [1] and in experiment [2] was “inactive” throughout.
With `O=C1CCCC(=O)O1`, the Potency result in experiment [1] and in experiment [2] was “inactive” each time.
Take `O=C(c1cc(O)c(O)c(O)c1)c1ccc(O)c(O)c1O`: the Potency entry in experiment [1] and in experiment [2] was “inactive” throughout.
`CCCCCCCC/C=C/CCCOC(C)=O`: the Potency entry in experiment [1] and in experiment [2] was “inactive” in each case.
Turning to `Cc1cccc2n[nH]nc12`, the Potency entry in experiment [1] and in experiment [2] was “inactive” throughout.
